Test results taken from ChEMBL document CHEMBL3988442, “University of Dundee, Small-Polar-MMV Screening Library” (2021).

Target: Chromo domain-containing protein 1 (Saccharomyces cerevisiae (strain ATCC 204508 / S288c) (Baker's yeast)) (UniProt P32657)
Experiment: ScCHD-1 Enzyme Inhibition Assay
Format: functional
Set-up: scale not given: in the data most compounds retested in dose-response had high values
Details: 30 µM

Sequence of Chromo domain-containing protein 1 (Saccharomyces cerevisiae (strain ATCC 204508 / S288c) (Baker's yeast)) (P32657 whole entry, the tested form may be a part): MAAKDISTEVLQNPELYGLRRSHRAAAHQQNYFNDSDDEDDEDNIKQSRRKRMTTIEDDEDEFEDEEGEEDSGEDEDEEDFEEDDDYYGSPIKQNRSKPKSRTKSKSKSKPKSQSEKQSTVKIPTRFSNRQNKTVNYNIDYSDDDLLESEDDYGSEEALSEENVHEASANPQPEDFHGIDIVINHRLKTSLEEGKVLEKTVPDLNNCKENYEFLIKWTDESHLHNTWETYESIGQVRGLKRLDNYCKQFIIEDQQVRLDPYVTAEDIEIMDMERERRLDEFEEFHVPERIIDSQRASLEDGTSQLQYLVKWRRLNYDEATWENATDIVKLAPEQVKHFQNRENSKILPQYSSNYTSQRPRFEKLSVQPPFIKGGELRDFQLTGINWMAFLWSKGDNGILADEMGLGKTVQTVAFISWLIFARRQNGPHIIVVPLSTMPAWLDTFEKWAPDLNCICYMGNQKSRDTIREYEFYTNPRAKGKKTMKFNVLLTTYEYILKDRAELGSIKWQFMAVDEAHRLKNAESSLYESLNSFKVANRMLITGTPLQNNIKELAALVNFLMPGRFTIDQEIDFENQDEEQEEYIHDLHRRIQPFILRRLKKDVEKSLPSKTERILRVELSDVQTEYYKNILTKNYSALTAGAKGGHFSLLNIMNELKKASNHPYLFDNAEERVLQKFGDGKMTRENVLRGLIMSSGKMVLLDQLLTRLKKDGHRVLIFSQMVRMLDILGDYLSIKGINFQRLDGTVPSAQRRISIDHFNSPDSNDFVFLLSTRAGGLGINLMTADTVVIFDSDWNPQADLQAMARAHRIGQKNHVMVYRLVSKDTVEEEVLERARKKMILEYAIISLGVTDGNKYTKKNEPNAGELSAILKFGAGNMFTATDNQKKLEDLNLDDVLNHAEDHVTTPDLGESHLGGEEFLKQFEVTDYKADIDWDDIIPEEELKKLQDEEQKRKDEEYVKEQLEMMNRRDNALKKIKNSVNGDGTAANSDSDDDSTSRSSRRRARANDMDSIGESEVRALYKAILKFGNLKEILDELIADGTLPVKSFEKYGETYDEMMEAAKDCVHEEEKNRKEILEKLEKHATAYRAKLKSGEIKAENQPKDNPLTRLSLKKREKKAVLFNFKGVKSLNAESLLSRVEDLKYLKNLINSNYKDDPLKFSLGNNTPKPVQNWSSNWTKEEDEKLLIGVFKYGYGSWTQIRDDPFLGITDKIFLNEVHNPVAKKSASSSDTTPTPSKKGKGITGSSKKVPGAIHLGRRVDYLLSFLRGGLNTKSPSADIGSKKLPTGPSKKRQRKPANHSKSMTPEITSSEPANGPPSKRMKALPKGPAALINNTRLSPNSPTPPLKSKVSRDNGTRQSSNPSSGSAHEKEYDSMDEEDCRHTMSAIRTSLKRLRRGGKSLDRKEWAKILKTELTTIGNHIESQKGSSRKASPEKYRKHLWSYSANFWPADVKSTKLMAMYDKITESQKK

Row | SMILES | Percent Effect [%]
1 | CC(C)(C)c1cnc(CN2CCCC2Cn2cccn2)o1 (centres undefined) | -4.77
2 | Cc1nc(C)c(C(=O)NCCNC(=O)Cc2ccccc2)s1 | -2.99
3 | CC(C)NC(=O)c1n[nH]c(-n2cnnc2)n1 | -8.26
4 | CC(C)C1CN(C(=O)c2ccc(N3CCCC3)nc2)CCS1 (centres undefined) | -1.7
5 | O=C(NC1CC1)[C@@H]1CCO[C@@H]2CCN(Cc3ccsc3)C[C@H]21 | 7.56
6 | Cc1cc(CN(C)C2CCCN(c3cccnn3)C2)on1 (centres undefined) | -1.67
7 | CN(Cc1ccc(F)cc1)C(=O)CN1CCOC(Cn2cncn2)C1 (centres undefined) | -4.1
8 | CC(C)COC(C)C(=O)NCc1cc(F)cc(F)c1 (centres undefined) | -5.87
9 | COCCC(=O)N1CCN(C)c2ncccc2C1 | 2.1
10 | Cn1cc(N2CCC3(CCN(Cc4nccs4)C3)C2=O)cn1 (centres undefined) | -0.716
11 | O=C(CCc1nccs1)N1CCN(c2ccccc2F)CC1 | -2.22
12 | CNC(=O)CCNC(=O)c1cccc(Cn2nc(C)cc2C)c1 | -5.17
13 | Cc1cc(C)cc(OCCC(=O)N2CCCC(n3cncn3)C2)c1 (centres undefined) | 1.95
14 | O=C(CSc1ccccc1Cl)NS(=O)(=O)c1ccc2c(c1)OCCO2 | -10.3
15 | O=c1ccc(-c2cccs2)nn1CN1CCCCCC1 | -5.05
16 | O=C(NCCOc1ncc(Cl)cc1Cl)c1ccncc1 | -3.07
17 | COc1cccc(OCC2CCCN(C(=O)c3cnc(C)nc3O)C2)c1 (centres undefined) | -2.95
18 | CCc1cccc(NS(=O)(=O)c2cc3c(c(C(=O)O)c2)OCCO3)c1 | -30.6
19 | CC(C)S(=O)(=O)NCC1CCCN(C(=O)c2ccc3c(c2)OCCO3)C1 (centres undefined) | -3.79
20 | Cc1cnccc1CN1C[C@@H](O)[C@H](Oc2cccc(F)c2)C1 | -22.9

Row | SMILES | Percent Effect [%]
21 | CC1CN(C(=O)NCCCn2cncn2)CCO1 (centres undefined) | -1.67
22 | CCCc1nc(CN2CCOC(CNc3cccnn3)C2)cs1 (centres undefined) | -7.47
23 | Cc1ccc(NC2CCN(C(=O)c3cccn3C)CC2)nn1 | -12.9
24 | Cc1ccc(CNC(=O)Cn2ncc3c2c(C)nn3C)cc1 | -8.77
25 | O=C(N[C@@H]1CN(Cc2ccccc2)C[C@@H]2CCCO[C@@H]21)C1CC1 | -7.85
26 | Fc1ccc(OCCCN2CCOC(Cn3cncn3)C2)cc1 (centres undefined) | -15.5
27 | Cc1cc(C)c(CNC(=O)NCC(O)c2cccc(F)c2)c(=O)[nH]1 (centres undefined) | -1.76
28 | O=C(CCn1ccc2cc(Br)ccc21)NCc1ccc(C(=O)O)cc1 | -1.59
29 | O=C(NCc1ccc(OCC2CC2)nc1)c1c(F)cccc1F | -4.74
30 | CSc1nccn1-c1cccc(C(=O)NCCCN2CCOCC2)c1 | -4.95
31 | CC(C)c1nn(C)c(N(C)C)c1CNCc1ccc2c(c1)OCO2 | 0.321
32 | CC(Oc1ccccc1C(F)(F)F)C(=O)NCC(N)=O (centres undefined) | 2.04
33 | O=c1n(CCSCc2ccccc2F)nc2ccccn12 | -29.5
34 | Cc1noc(C)c1C1CCCN1C(=O)CN1CC2(CCNCC2)OC1=O (centres undefined) | -4.34
35 | CN(CC1CCCO1)C1CCN(CCc2ccccn2)CC1 (centres undefined) | 8.88
36 | N#Cc1cccc(S(=O)(=O)NC(=O)COC2CCCC2)c1 | -7.26
37 | COc1cccc(OCC(=O)NS(=O)(=O)c2ccc(C)s2)c1 | -4.35
38 | Cn1ccnc1-c1ccccc1C(=O)N1CCc2c(nc(N)[nH]c2=O)C1 | 3.09
39 | CN(C)C(=O)CN1C[C@@H]2CC[C@H](C1)N(C(=O)CCn1cncn1)C2 | -3.62
